Assay results: paper PMC5540273 (PLoS ONE, 2017)

Key:
Conditions in all cases: concentration: 1 μM, replicates: in singlicate; n = 1
EIF2AK1 = test system: EIF2AK1
EPHA1 = test system: EPHA1
EPHA2 = test system: EPHA2
EPHA3 = test system: EPHA3
EPHA4 = test system: EPHA4
EPHA5 = test system: EPHA5
EPHA6 = test system: EPHA6
EPHA7 = test system: EPHA7
EPHA8 = test system: EPHA8
EPHB1 = test system: EPHB1
EPHB2 = test system: EPHB2
EPHB3 = test system: EPHB3
EPHB4 = test system: EPHB4
EPHB6 = test system: EPHB6
ERBB2 = test system: ERBB2
ERBB3 = test system: ERBB3
ERBB4 = test system: ERBB4
ERK1 = test system: T1, ERK1
T1 construct: gene MAPK3

ERK2 = test system: T2, ERK2
T2 construct: gene MAPK1

ERK3 = test system: T3, ERK3
T3 construct: gene MAPK6
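Also: KINOMEscan kinase panel screen.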

## CSc1nn2c(=O)cc(N3CCOCC3)nc2n1Cc1cccc(Cl)c1Cl [GSK2347225]
EIF2AK1
  %Inh: 2%
EPHA1
  %Inh: 1%
EPHA2
  %Inh: 11%
EPHA3
  %Inh: 15%
EPHA4
  %Inh: 8%
EPHA5
  %Inh: 1%
EPHA6
  %Inh: 3%
EPHA7
  %Inh: 12%
EPHA8
  %Inh: 15%
EPHB1
  %Inh: 29%
EPHB2
  %Inh: 0%
EPHB3
  %Inh: 6%
EPHB4
  %Inh: 11%
EPHB6
  %Inh: 52%
ERBB2
  %Inh: 0%
ERBB3
  %Inh: 0%
ERBB4
  %Inh: 0%
ERK1
  %Inh: 0%
ERK2
  %Inh: 17%
ERK3
  %Inh: 15%

## Nc1n[nH]c2nnc(-c3ccccc3)cc12 [SB-517389]
EIF2AK1
  %Inh: 13%
EPHA1
  %Inh: 9%
EPHA2
  %Inh: 4%
EPHA3
  %Inh: 0%
EPHA4
  %Inh: 14%
EPHA5
  %Inh: 0%
EPHA6
  %Inh: 0%
EPHA7
  %Inh: 8%
EPHA8
  %Inh: 15%
EPHB1
  %Inh: 9%
EPHB2
  %Inh: 80%
EPHB3
  %Inh: 10%
EPHB4
  %Inh: 22%
EPHB6
  %Inh: 0%
ERBB2
  %Inh: 7%
ERBB3
  %Inh: 0%
ERBB4
  %Inh: 0%
ERK1
  %Inh: 0%
ERK2
  %Inh: 0%
ERK3
  %Inh: 16%

## CCCc1ccc(S(=O)(=O)NC2CCN(c3ccnc(Nc4ccc(OC)cc4)n3)C2)cc1 (centres unmarked) [GSK1379737]
EIF2AK1
  %Inh: 0%
EPHA1
  %Inh: 15%
EPHA2
  %Inh: 0%
EPHA3
  %Inh: 0%
EPHA4
  %Inh: 0%
EPHA5
  %Inh: 0%
EPHA6
  %Inh: 12%
EPHA7
  %Inh: 0%
EPHA8
  %Inh: 7%
EPHB1
  %Inh: 0%
EPHB2
  %Inh: 10%
EPHB3
  %Inh: 5%
EPHB4
  %Inh: 7%
EPHB6
  %Inh: 31%
ERBB2
  %Inh: 36%
ERBB3
  %Inh: 0%
ERBB4
  %Inh: 24%
ERK1
  %Inh: 0%
ERK2
  %Inh: 0%
ERK3
  %Inh: 79%

## OCCOCCn1ccc2ncnc(Nc3ccc(Oc4cccc(Cl)c4)c(Cl)c3)c21
EIF2AK1
  %Inh: 0%
EPHA1
  %Inh: 0%
EPHA2
  %Inh: 1%
EPHA3
  %Inh: 0%
EPHA4
  %Inh: 0%
EPHA5
  %Inh: 0%
EPHA6
  %Inh: 0%
EPHA7
  %Inh: 0%
EPHA8
  %Inh: 0%
EPHB1
  %Inh: 2%
EPHB2
  %Inh: 0%
EPHB3
  %Inh: 6%
EPHB4
  %Inh: 0%
EPHB6
  %Inh: 2%
ERBB2
  %Inh: 100%
ERBB3
  %Inh: 0%
ERBB4
  %Inh: 96%
ERK1
  %Inh: 0%
ERK2
  %Inh: 0%
ERK3
  %Inh: 0%

## COc1cc2ncnc(Nc3ccc(OCc4ccccc4Br)c(Cl)c3)c2cc1OC.Cl [GI261590]
EIF2AK1
  %Inh: 0%
EPHA1
  %Inh: 8%
EPHA2
  %Inh: 14%
EPHA3
  %Inh: 0%
EPHA4
  %Inh: 3%
EPHA5
  %Inh: 15%
EPHA6
  %Inh: 7%
EPHA7
  %Inh: 4%
EPHA8
  %Inh: 17%
EPHB1
  %Inh: 12%
EPHB2
  %Inh: 5%
EPHB3
  %Inh: 22%
EPHB4
  %Inh: 31%
EPHB6
  %Inh: 26%
ERBB2
  %Inh: 96.5%
ERBB3
  %Inh: 29%
ERBB4
  %Inh: 100%
ERK1
  %Inh: 0%
ERK2
  %Inh: 16%
ERK3
  %Inh: 0%

## CSc1ccc(NC2=C(c3ccccc3Cl)C(=O)NC2=O)cc1 [SB-342411]
EIF2AK1
  %Inh: 0%
EPHA1
  %Inh: 2%
EPHA2
  %Inh: 27%
EPHA3
  %Inh: 16%
EPHA4
  %Inh: 7%
EPHA5
  %Inh: 0%
EPHA6
  %Inh: 0%
EPHA7
  %Inh: 6%
EPHA8
  %Inh: 14%
EPHB1
  %Inh: 9%
EPHB2
  %Inh: 15%
EPHB3
  %Inh: 0%
EPHB4
  %Inh: 3%
EPHB6
  %Inh: 18%
ERBB2
  %Inh: 0%
ERBB3
  %Inh: 0%
ERBB4
  %Inh: 0%
ERK1
  %Inh: 5%
ERK2
  %Inh: 0%
ERK3
  %Inh: 0%

## CCc1nc(-c2cccc(N(C)S(=O)(=O)c3ccccc3)c2)c(-c2ccnc(Nc3ccc(N4CCN(C(C)=O)CC4)nc3)n2)s1 [GSK1645895]
EIF2AK1
  %Inh: 0%
EPHA1
  %Inh: 29%
EPHA2
  %Inh: 0%
EPHA3
  %Inh: 14%
EPHA4
  %Inh: 0%
EPHA5
  %Inh: 0%
EPHA6
  %Inh: 2%
EPHA7
  %Inh: 5%
EPHA8
  %Inh: 25%
EPHB1
  %Inh: 7%
EPHB2
  %Inh: 0%
EPHB3
  %Inh: 0%
EPHB4
  %Inh: 0%
EPHB6
  %Inh: 96.9%
ERBB2
  %Inh: 17%
ERBB3
  %Inh: 0%
ERBB4
  %Inh: 26%
ERK1
  %Inh: 0%
ERK2
  %Inh: 0%
ERK3
  %Inh: 0%

## c1ccc(-c2ccc3c(-c4ccnc(Nc5ccc6c(c5)OCCO6)n4)cnn3n2)cc1 [GW818941]
EIF2AK1
  %Inh: 0%
EPHA1
  %Inh: 7%
EPHA2
  %Inh: 18%
EPHA3
  %Inh: 0%
EPHA4
  %Inh: 21%
EPHA5
  %Inh: 0%
EPHA6
  %Inh: 12%
EPHA7
  %Inh: 14%
EPHA8
  %Inh: 17%
EPHB1
  %Inh: 18%
EPHB2
  %Inh: 3%
EPHB3
  %Inh: 13%
EPHB4
  %Inh: 10%
EPHB6
  %Inh: 0%
ERBB2
  %Inh: 21%
ERBB3
  %Inh: 15%
ERBB4
  %Inh: 0%
ERK1
  %Inh: 11%
ERK2
  %Inh: 6%
ERK3
  %Inh: 0%

## O=C(NCCCN1CCCC1=O)c1cnc(NCc2cc(Cl)ccc2Cl)nc1NC1CCNCC1
EIF2AK1
  %Inh: 0%
EPHA1
  %Inh: 9%
EPHA2
  %Inh: 2%
EPHA3
  %Inh: 0%
EPHA4
  %Inh: 0%
EPHA5
  %Inh: 2%
EPHA6
  %Inh: 0%
EPHA7
  %Inh: 0%
EPHA8
  %Inh: 0%
EPHB1
  %Inh: 7%
EPHB2
  %Inh: 0%
EPHB3
  %Inh: 0%
EPHB4
  %Inh: 0%
EPHB6
  %Inh: 19%
ERBB2
  %Inh: 9%
ERBB3
  %Inh: 3%
ERBB4
  %Inh: 0%
ERK1
  %Inh: 0%
ERK2
  %Inh: 11%
ERK3
  %Inh: 0%

## CC(C)N1CCC(n2cnc(-c3ccc(F)cc3)c2-c2ccnc(N)n2)CC1 [SB-223132]
EIF2AK1
  %Inh: 0%
EPHA1
  %Inh: 28%
EPHA2
  %Inh: 46%
EPHA3
  %Inh: 0%
EPHA4
  %Inh: 0%
EPHA5
  %Inh: 0%
EPHA6
  %Inh: 0%
EPHA7
  %Inh: 0%
EPHA8
  %Inh: 17%
EPHB1
  %Inh: 0%
EPHB2
  %Inh: 32%
EPHB3
  %Inh: 0%
EPHB4
  %Inh: 22%
EPHB6
  %Inh: 0%
ERBB2
  %Inh: 16%
ERBB3
  %Inh: 44%
ERBB4
  %Inh: 0%
ERK1
  %Inh: 0%
ERK2
  %Inh: 11%
ERK3
  %Inh: 0%
